High-throughput results as filed in PubChem BioAssay.
LASV entry inh = Lassa virus entry inhibition; Lassa virus pseudotype entry inhibition, cell reporter; Potency, µM (doses to about 37.9 µM), without a hit: top-dose activity change, negative = inhibition, most hits filed as inhibitors; 300,000 tested, 1.2% active; calls by dose curve; tested in HEK293 cells; further: potency means the concentration at half of the fitted maximal effect; on the % scale 0 is the no-effect control and ±100 the full control effect; nearly all actives have a fitted effect of over 50% in size
CHX counter = counter-screen hit for Shiga toxin inhibitors, cycloheximide; cell reporter, cycloheximide protein synthesis inhibition counterscreen; max response, %; 300,000 tested, 12% active; in the data active means max response mostly above about 13%, no sharp cut-off; inactive means mostly below about 14%; further: read at 38.3 µM for the half of the compounds with a filed dose; 0% is about no effect
VACV Venus inh = inhibitors of vaccinia virus (Venus reporter). Potency, µM (titrated, usually from 36.5 µM), without a hit: at the top dose activity change, negative = inhibition, most hits filed as inhibitors. Vaccinia virus Venus reporter expression, fluorescence. 330,000 tested, 0.46% active; calls by dose curve; tested in A549 cells; further: potency means the concentration at half of the fitted maximal effect; on the % scale 0 is the no-effect control and ±100 the full control effect; nearly all actives have a fitted effect of over 30% in size
MARV entry inh = blocks Marburg virus binding to or entry into cells | Marburg virus pseudotyped entry inhibition, cell reporter | Potency, µM (titrated, usually from 37.8 µM), for the others: at the highest dose activity change, negative = inhibition, actives largely listed as inhibitors | 300,000 tested, 1.8% active; calls by dose curve; tested in HEK293 cells; further: potency means the concentration at half of the fitted maximal effect; on the % scale 0 is the no-effect control and ±100 the full control effect
Shiga inhibitor = inhibitors of Shiga toxin in Vero cells; Vero cells, Shiga toxin protein synthesis inhibition reporter; inhibition, % at 38.7 µM; 290,000 tested, 9.2% active; AID 2315; in the data active means inhibition mostly above about 28%, no sharp cut-off; inactive means mostly below about 43%; further: 0% is about no effect
VACV mCherry inh = vaccinia inhibition (mCherry reporter) | Vaccinia virus mCherry reporter infection, fluorescence | 310,000 tested, 0.63% active | Potency, µM (top dose mostly 36.5 µM), for inactives: top-dose activity change, negative = inhibition, actives largely listed as inhibitors; calls by dose curve; tested in A549 cells; further: potency means the concentration at half of the fitted maximal effect; on the % scale 0 is the no-effect control and ±100 the full control effect; nearly all actives have a fitted effect of over 35% in size
Numbers without * were called inactive; i = inactive; u = inconclusive; x = not tested or not shown; + = active, no number; [ ] = remark or other dose. This is one part of a sample in which hits are shown more often than they occur.

SMILES	LASV entry inh	CHX counter	VACV Venus inh	MARV entry inh	Shiga inhibitor	VACV mCherry inh
COc1ccc(OCC2c3cc(OC)c(OC)cc3CCN2C(=O)c2ccc(F)cc2)cc1 (configuration not stated)	-39.2%[46.1 µM]	x	-3.4%	x	x	1.5%
COc1ccc(-c2[nH]ncc2/C=C(/C#N)C(=O)NC2CCCCCC2)cc1	u	-1.9	u	10µM*	-27.7	u
COC(=O)c1nnn(-c2nonc2N)c1COc1ccc(C=O)cc1OC	x	0.7	x	x	-8.8	x
COc1ccc(C(=O)COC(=O)/C=C/c2ccccc2[N+](=O)[O-])cc1	7.7%	x	-5.0%	-0.1%	x	-13.3%
CC(C)C(=O)Nc1cccc(-c2nc3ccccc3o2)c1	4.7%	5.1	-20.6%	8.9%	10.9	-3.2%
COc1ccc(Cc2c(-c3ccccc3)nc3ccc(Br)cn23)c(C)c1	x	x	-13.4%	x	x	-7.5%
COc1ccc([C@]23Cc4c(ccc5ccccc45)C(O2)C2=C(CCCC2=O)O3)cc1	x	6.4	x	x	i	x
N#Cc1ccc(COC(=O)c2ccccn2)cc1	x	5.9	x	x	21.4	x
COc1ccc(-c2cc(C(=O)NCc3cccnc3)no2)cc1	u	43.2*	-9.8%	-9.7%	73.0*	-26.1%
N#Cc1cccc(NC(=O)CSc2cccc[n+]2[O-])c1	7.2%[46.1 µM]	x	3.7%	3.7%[46.1 µM]	x	-1.9%
CCOC(=O)N1CCN(Cc2ccc3c(c2)CN(C(=O)c2ccc(C#CC(C)(C)O)o2)CCO3)CC1	x	x	-19.1%	x	x	-27.4%
COc1ccc(-c2nn(-c3ccccc3)cc2C(=O)NCC(c2cccs2)N2CCOCC2)cc1 (configuration not stated)	-16.0%	x	-17.5%	u	x	-14.0%
COC(=O)C1=C(C(=O)OC)[C@@H]2N(C)c3ccc(OC)cc3[C@@]23C[C@@H](C(=O)OC)N(C(=O)N2CCNC2=O)C3=N1	x	x	x	-26.4%[14.2 µM]	x	x
COC(=O)c1ccc(COC(=O)c2ccc(N(C)C)cc2)cc1	-5.8%	40.9*	-10.6%	6.8%	65.3*	-22.0%
O=C(c1cc2c(s1)CCCC2)N1CCC2(CC1)OCCO2	0.3%	21.7*	-16.5%	18.3%	75.7*	-2.1%
c1ccc(CSCc2cn3ccsc3n2)cc1	1.6%	38.9*	-16.4%	18.8%	12.4*	x
O=C(C[N+]1(CCO)CCOCC1)c1cccc2ccccc12	x	x	-8.4%	x	x	-14.2%
Cc1ccc(-c2nnn(CC(=O)Nc3nnc(C(C)C)s3)n2)cc1	-2.0%	-2.6	1.1%	-8.3%[14.2 µM]	-5.4	0.3%
Cc1cc(=O)n(C(NC(=O)c2ccccc2)C(=O)c2ccccc2)cn1 (configuration not stated)	-7.9%	18.6*	-3.8%	1.8%	29.1	-8.3%
O=C(Nc1ccc(F)cc1F)c1ccc(CN2CC(=O)N3CCCCC3C2=O)cc1 (configuration not stated)	-5.8%[46.1 µM]	x	3.5%	x	x	-9.6%
COc1ccc(C2=NOC(C(=O)NCc3ccc(F)cc3)C2)cc1OC (configuration not stated)	0.82µM*	-4.6	u	u	-5.5	-31.6%
Cc1ccsc1C=Nc1ccc(O)cc1	u	14.9*	6.0%	u	34.0	-7.9%
CN1C(=O)c2ccccc2Sc2ccc(C(=O)O)cc21	u	9.4	-18.3%	4.6%	-3.0	-14.5%
CC(Nc1nc(-c2ccc(F)cc2)cs1)c1nc2cc(Cl)c(Cl)cc2n1CCCO (configuration not stated)	x	x	u	x	x	10µM*
O=[N+]([O-])c1cccc(-c2csc(CS(=O)(=O)Cc3ccco3)n2)c1	x	15.9*	x	x	9.7	x
SMILES	LASV entry inh	CHX counter	VACV Venus inh	MARV entry inh	Shiga inhibitor	VACV mCherry inh
CCOC(=O)[C@]12CCC=C1N(Cc1ccc(Cl)cc1Cl)C(=O)[C@H](CC(=O)NCCCN1CCCC1=O)C2	x	x	-13.1%	x	x	-17.8%
Cc1nc2ccccc2nc(C)c1=NOCc1ccc(C#N)cc1	-1.8%	28.9*	-23.5%	u	66.5*	-4.6%
O=[N+]([O-])c1cccc(NC(=S)N2CCCC2)c1	1.5%[46.1 µM]	1.7	-5.7%	3.6%[46.1 µM]	-5.2	-0.1%
CC(C)(C)[C@H]1C=C(C(N)=O)O[C@@H](OCc2ccc(CO)cc2)C1	x	13.5*	-10.0%	x	39.8	i
O=C(NC(=S)Nc1ccc2c(c1)OCCO2)c1ccco1	u	46.1*	-11.8%[7.34 µM]	u	99.6*	i[7.34 µM]
CC(=O)Nc1ccc(S(=O)(=O)Nc2nc3ccccc3nc2N2CCCCCC2)cc1	-0.9%	-5.7	x	-5.4%	-20.6	x
COc1ccc(/C=C2\SC(=S)N(CCC(=O)NCCCn3ccnc3)C2=O)cc1	x	17.9*	x	x	15.9	x
O=C(CSCc1ccccc1)NCc1ccc2c(c1)OCO2	0.1%	11.9	-4.0%	19.0%[46.1 µM]	-6.5	-7.2%
O=C(Nc1ccccc1N1CCN(C(=O)c2ccc(Cl)cc2)CC1)c1ccc([N+](=O)[O-])o1	u	9.8	u	u	3.6	u
Cc1ccc(NS(=O)(=O)c2cc(-c3n[nH]c(=O)c4ccccc34)ccc2C)cc1	u	-1.5	u	5.01µM*	-13.7	u
COC(=O)c1ccc(COC(=O)CCC(=O)c2cccs2)cc1	u	62.0*	-9.5%	u	120.6*	i
O=C(CCC1CCCCC1=O)c1ccccc1 (configuration not stated)	-2.1%	17.6	-24.7%	-4.8%	32.9	-28.6%
COc1cc(/C=N/Nc2cccc(C)c2)ccc1OC(=O)c1ccco1	-1.4%	38.6*	-9.9%	0.1%	19.7	-15.0%
O=C(N/N=C1\CCCCc2ccccc21)c1ccccn1	u	44.0*	-7.1%	u	89.9*	-6.8%
Cc1cc(/C=C(\C#N)C(=O)NC2CC2)c(C)[nH]1	u	68.3*	-14.2%	u	93.7*	-17.1%
CC(=O)Oc1ccc2cc(-c3nc4ccccc4n3C)c(=O)oc2c1	21.9%	32.2	-4.4%	3.3%	74.5*	-16.7%
CNC1(C)[C@H]2CC[C@H](C2)C1(C)C (some centres not stated)	x	x	-14.4%	x	x	-22.0%
Cc1ccc(S(=O)(=O)N2C[C@@H](C)[C@]3(C2)[C@H](O)[C@H](OC(=O)Nc2cccs2)C[C@H]2C(=O)N(c4ccccc4)C(=O)[C@H]23)cc1	x	x	-19.5%	x	x	-3.1%
CC(=O)Nc1ccc2nc3ccccc3nc2c1	x	51.8*	x	x	90.8*	x
CC(C)(C)c1cc(-c2csc(Nc3ccccc3)[n+]2Cc2ccc(C(=O)O)cc2)cc(C(C)(C)C)c1O	-19.6%	-2.9	-14.2%	11.2µM*	17.3	u
O=C(NN=C1CCCCCC1)c1ccc2c(c1)OCO2	u	37.6*	-22.1%	u	38.2	-26.9%
O=C(c1cc2c(s1)CCC2)N1C(=O)c2ccccc2S1(=O)=O	4.2%	-1.2	-2.7%	4.2%	11.0	x
COc1ccc(S(=O)(=O)NCCc2sc(C)nc2C)cc1F	-13.2%[46.1 µM]	x	0.3%	x	x	-11.2%
COc1ccc(C2C(C#N)=C(N)Oc3cc4c(cc32)OCO4)cc1 (configuration not stated)	u	1.6	-27.0%	5.8µM*	-6.7	u
COc1ccc(-c2nnc(N(C)C(=O)c3cccnc3)s2)cc1	14.8%	26.5*	-12.9%	-1.5%	46.5	-21.2%
CCOc1ccc(N2C(=O)CC(SCCN)C2=O)cc1 (configuration not stated)	12.2%	30.7*	x	-5.2%	76.2*	x
CNS(=O)(=O)c1ccc(NC(=O)c2csc(C)c2)cc1	x	23.5*	x	x	36.4*	x
